The source of these data is PubChem BioAssay AID977606 (Broad Institute, 2014).

Structures are written as SMILES. In all, about 1,500 compounds went through this assay and about 430 (29%) were called active. The list is a sample of the results. Entries with a potency or affinity are not part of this list. A number with no mark means an inactive call. The rule behind the calls is not given here.

This assay is described as follows: insulin secretion activators without glucose, dose response, counter-screen for glucose-dependent insulin secretion activators, cell-based, INS-1E, Gaussia luciferase, luminescence, cherry-pick (AID 977606).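 Note: 0% = median of neutral control wells.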 Particulars: INS-1E Gaussia luciferase insulin secretion, no glucose, 100% = twice neutral-control luminescence; series mostly up to 35 µM; activation: at the top concentration. Background: The purpose of a counterscreen is to sort out artefacts and off-target activity.
For `CCN(CC)C(=O)Cn1cc(C(=O)C(=O)N2CCN(Cc3ccccc3)CC2)c2ccccc21`, the “activation” value was 11.5%.

Take `Cc1ccc(-c2nc3c(=O)n(C)c4ccccc4c3o2)cc1`: the “activation” value was -7.37%.

For `O=C(CC(c1ccccc1)c1ccco1)N1CCOCC1` (configuration not stated), the “activation” value was 34.3%. In the case of `CC(C)CCC(O)(CCC(C)C)C(=O)NN1CCCCC1` it was -21.7%; in that of `COc1ccc(C2=NN(c3ccc(C(=O)O)cc3)C(c3ccc(OC)c(OC)c3)C2)cc1` (configuration not stated), -0.29%; in that of `CCOc1cc(C2C3=C(CC(C)(C)CC3=O)Nc3n[nH]c(C)c32)ccc1O` (configuration not stated), 0.859%. Consider `CC(C)CCN1C(=O)CSCC1(C)C(=O)NC(C)C` (configuration not stated), for which the “activation” value is -4.81%. In the case of `CCCc1nnc2c(N(C)S(=O)(=O)c3ccc(C)cc3)nc3ccccc3n12` it was -6.68%; in that of `Cc1cc(=O)[nH]c2c1c(C)nn2C1CCCC1`, 1.46%. Regarding `N#Cc1sc2nc(C3CC3)cc(-c3ccccc3)c2c1N`, the “activation” value is 1.96%. The figure for `COc1cc2c(cc1OC)C1=C(C#N)CCC(=NC(=O)c3ccco3)N1CC2` is 11.7%. In the case of `O=C(CN1C(=O)CCC1=O)Nc1cccc2c1C(=O)NC2=O` it was -11.5%; in that of `Cc1cc(-c2ccc(Br)cc2)n2nc(C)cc2n1`, -1.47%.

With `CSc1ncccc1C(=O)NCCc1ccccc1F`, the “activation” value was 2.04%. The figure for `CCSc1nnc2ccc(-c3ccc(C)cc3)nn12` is 0.044%. The figure for `CSc1ccc2nnc(-c3cccc(F)c3)n2n1` is 2.54%; for `O=C(CCCC(=O)c1ccccc1)NCc1ccccc1` it is 6.76%; for `CCCn1c(=O)c(C(=O)NCc2ccccc2)c(O)c2ccccc21` it is -13.3%.

With `O=C(CCc1nc2ccccc2c(=O)[nH]1)NNC(=O)c1cccc(Cl)c1`, the “activation” value was -7.41%. The figure for `CCOc1ccc(CCNC(=O)COC(=O)c2nccnc2N)cc1OCC` is -10.8%. The figure for `COc1ccccc1C(C)NS(=O)(=O)c1ccc(Cl)nc1` (configuration not stated) is 1.68%; for `COc1ccc(S(=O)(=O)N2CCC(C(=O)NCc3ccccn3)CC2)cc1OC` it is 11.7%; for `COc1cc2c(cc1OC)CN(C(=O)CNS(=O)(=O)c1ccc(C)c(C)c1)CC2` it is -0.552%. In the case of `CN(C)CCCN(C(=O)CCOc1ccccc1)c1nc2ccc(F)cc2s1` it was 31.2%; in that of `Cc1ccc(-c2[nH]nc3c2C(c2cccnc2)C(C#N)=C(N)O3)cc1` (configuration not stated), -7.15%; in that of `CC(=O)c1c(O)c2cccc3c2n(c1=O)CCC3`, 23%. For `Cc1cccnc1NC(=O)c1ccc(S(=O)(=O)N2CCCCC2)cc1`, the “activation” value was 1.48%.

Turning to `O=C(NCCC1CCCCN1S(=O)(=O)c1ccc(F)cc1)C(=O)NCc1cccnc1` (configuration not stated), the “activation” value is -6.46%. For `CCOc1ccc(NC(=O)[C@@H](NC(=O)OCc2ccccc2)[C@@H](C)CC)cc1`, the “activation” value is 63.9%. Consider `CCOc1cc(OCC)cc(C(=O)Nc2cccnc2)c1`, for which the “activation” value was -5.89%. The figure for `Cc1ccc2c(=O)cc(C(=O)NC3CCS(=O)(=O)C3)oc2c1C` (configuration not stated) is -3.07%; for `CCOC(=O)N1CCN(C(=O)COc2ccccc2OC)CC1` it is 10.9%.

Turning to `CN1CCCCCC1C(=O)N1CCC(N2CCC(C(=O)N3CCOCC3)CC2)CC1` (configuration not stated), the “activation” value is 7.18%.

For `C/C(=N/NC(=O)c1ccc(Br)o1)c1ccncc1`, the “activation” value is 17.2%. As for `C/C(=N/NC(=O)c1ccc(Br)s1)c1ccncc1`, the “activation” value is 4.11%. As for `O=C(Nc1ncn[nH]1)c1ccc(Cl)c(Cl)c1`, the “activation” value is -8.6%. In the case of `Cc1ccc(C(=O)Nc2cccc(C(=O)N/N=C/c3ccc(F)cc3)c2)cc1` it was 9.11%.

For the compound `COc1ccc(CC(=O)N2CCc3cc(OC)c(OC)cc3C2)cc1`, the “activation” value is -13.2%. The figure for `COc1cccc(-n2c(=O)c3ccccc3n(CC(=O)NCC3CCCO3)c2=O)c1` (configuration not stated) is -5.02%; for `O=S(=O)(c1ccc(-c2csc(Nc3ccc(Br)cc3)n2)cc1)N1CCCC1` it is 16.7%.

Consider `O=c1[nH]nc(-c2ccc(F)cc2)cc1Cc1cccs1`, for which the “activation” value is 10%. For `CCOCC(=O)Nc1c(C(=O)OCC)oc2ccccc12`, the “activation” value is -1.44%. In the case of `CCCCNC(=O)c1ccccc1NC(=O)C1=C(C)OCCS1`, the “activation” value is 1.2%. Turning to `CCCCNC(=O)C1(C)CCN1C(=O)Cc1cccc2ccccc12` (configuration not stated), the “activation” value was 6.5%. The figure for `COc1ccc(CNC(=O)CN2C(=O)NC3(CCCCCC3)C2=O)cc1` is -21.9%; for `CCOC(=O)C1=C(COC(=O)c2cccs2)NC(=O)NC1C` (configuration not stated) it is -0.795%. The figure for `CCOc1ccc(CCNC(=O)COC(=O)c2cccc(N(C)C)c2)cc1OCC` is -30.4%. For the compound `O=S(=O)(NCc1ccccc1)c1ccc(-n2cccn2)cc1`, the “activation” value is -7.58%. In the case of `CCCCc1nc(N)c(C#N)c(-c2ccco2)c1CCC` it was 37.6%; in that of `CC(C)n1cc(/C(N)=N/O)c(=O)n(Cc2ccccc2)c1=O`, -1.49%; in that of `CCCc1nc(N)sc1C(=O)OCC`, -20%. In the case of `Cc1nc2ccccc2c2nc(NC(=O)C(F)(F)F)nn12` it was -14.6%; in that of `COC(=O)C[C@@H]1C=C[C@H](NC(=O)Cc2ccccn2)[C@@H](CO)O1`, 1.47%. In the case of `CCCOC(=O)Nc1ccc(S(=O)(=O)Nc2ncccn2)cc1` it was -0.934%. Regarding `CCCc1cc(=O)oc2cc(C)cc(OCC(=O)Nc3ccc(S(N)(=O)=O)cc3)c12`, the “activation” value is 52.8%. Turning to `Cn1cc(Br)c(C(=O)NNC(=O)c2ccccc2)n1`, the “activation” value is 9.54%. The figure for `Cc1[nH]n(-c2ccc(Br)cc2)c(=O)c1/C=N/NC(=O)c1ccccc1` is -20%.
